Experimental data from PubChem BioAssay (NCATS).
Several values for one entry are separate records, joined by “and”; a condition that tells them apart may be missing. Equal values may be shown once. Inconclusive results are not listed. Activity calls are given as the source filed them. Calls follow the shape of the dose curve; as a rule, active = well fitted curve in the direction sought with a large enough effect; inconclusive = small, poorly fitted or top-dose-only effect, or another doubt; inactive = no such curve, though single readings can be large; an effect the other way counts as inactive or inconclusive.

These compounds were tested against Cytochrome P450 3A4 (Homo sapiens) (UniProt P08684) (assay: qHTS Assay for Activators of Cytochrome P450 3A4 (AID 885; also: nearly all actives have a fitted effect of over 65% in size)). Conditions: recombinant CYP3A4, Luciferin-PPXE luminescence, 60 min; series mostly up to 57.1 µM; activity change, positive = activation: at the top concentration.
Sequence of Cytochrome P450 3A4 (Homo sapiens) (P08684 whole entry, looked up): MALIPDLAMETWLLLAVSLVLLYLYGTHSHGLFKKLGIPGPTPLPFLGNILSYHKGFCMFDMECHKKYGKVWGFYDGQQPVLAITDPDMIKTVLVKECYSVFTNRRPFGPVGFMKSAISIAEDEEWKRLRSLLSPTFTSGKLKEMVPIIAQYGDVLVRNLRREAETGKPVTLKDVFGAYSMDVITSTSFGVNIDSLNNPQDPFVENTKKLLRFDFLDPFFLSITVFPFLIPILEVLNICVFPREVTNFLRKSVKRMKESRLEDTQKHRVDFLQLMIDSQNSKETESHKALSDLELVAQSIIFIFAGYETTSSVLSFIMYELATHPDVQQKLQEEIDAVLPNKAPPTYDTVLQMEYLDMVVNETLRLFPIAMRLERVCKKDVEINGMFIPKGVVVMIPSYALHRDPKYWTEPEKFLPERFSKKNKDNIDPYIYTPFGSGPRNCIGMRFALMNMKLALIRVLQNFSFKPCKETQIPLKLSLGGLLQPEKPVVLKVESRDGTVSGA
Summary of the method: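 Steps: enzyme/substrate mix dispensed; compound added, 10 min RT; NADPH regeneration solution added, 60 min RT; luciferin detection buffer stops reaction; 20 min later luminescence measured.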

Row | SMILES | activity change, positive = activation
1 | C=CC[C@@H]1C=C[C@@H](O/N=C\C[C@@H]2C=C[C@H](OC(C)=O)[C@H](COC(C)=O)O2)[C@@H](CO)O1 | -49.3% [at 11.4 µM] (inactive)
2 | C/C(CCC(=O)OC[C@@H]1O[C@H](C#Cc2ccccc2)C=C[C@@H]1Oc1ccc(C)cc1)=N/OC[C@@H](C)[C@H](OCc1ccccc1)C(C)C | -45.8% [at 11.4 µM] (inactive)
3 | C/C(CCN1CCc2nc(-c3ccccc3)c(-c3ccccc3)cc2C1)=N\O[C@@H](C)c1cn([C@H](CO)Cc2ccccc2)nn1 | -54.2% [at 11.4 µM] (inactive) and -52.4% [at 11.4 µM] (inactive)
4 | CO[C@H]1COC(=O)C/C=C\[C@H](C)COC(=O)[C@@H](OCc2ccccc2)/C=C\[C@@H]1C | -41.2% [at 11.4 µM] (inactive)
5 | CO[C@H]1COC(=O)C/C=C\[C@@H](C)COC(=O)[C@@H](OCc2ccccc2)/C=C\[C@@H]1C | -63.8% [at 11.4 µM] (inactive)
6 | COc1ccc(COC(=O)N/N=C2/C[C@@H](O)[C@@H](O)[C@@H]3[C@@H]4C(=O)N(c5cccc(Oc6ccccc6)c5)C(=O)[C@H]4CC[C@@H]23)cc1 | -30.5% [at 11.4 µM] (inactive)
7 | CC(C)=CCC/C(C)=C/CO/N=C1/[C@H]2O[C@@H]2[C@@H](O)[C@H]2[C@H]1CCn1c(=O)n(Cc3cc4c(cc3Cl)OCO4)c(=O)n12 | -56.5% [at 11.4 µM] (inactive)
8 | C/C(CCN1CCc2nc(-c3ccccc3)c(-c3ccccc3)cc2C1)=N\O[C@@H](C)c1cc(-c2c(C)cc(C)cc2C)no1 | -63.5% [at 11.4 µM] (inactive)
9 | CC(C)C(=O)N[C@@H]1CCCN1C(=O)/C=C\c1ccccc1 | -30.2% [at 11.4 µM] (inactive)
10 | C/C(CCN1CCCCc2nc(C)c(C)cc21)=N\OC[C@@H](C)[C@H](OCc1ccccc1)C(C)C | -49.2% [at 11.4 µM] (inactive)
11 | C#CCCCO/N=C1/C[C@@H](O)[C@@H](O)[C@@H]2[C@@H]3C(=O)N(C4CCCCC4)C(=O)[C@H]3CC[C@H]12 | -57% [at 11.4 µM] (inactive)

Each compound was assayed against Cytochrome P450 2D6 (Homo sapiens) (UniProt P10635) (assay: qHTS Assay for Inhibitors and Substrates of Cytochrome P450 2D6 (AID 891; also: nearly all actives have a fitted effect of over 60% in size; also: potency is read from the fitted curve at half-maximal effect;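 as to activity change, negative = inhibition: luciferin methyl ether substrate demethylated by CYP2D6 with NADPH regeneration; % is scaled to controls: 0 for no effect and ±100 for the full control effect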)). Conditions: recombinant CYP2D6, luciferin-ME EGE luminescence; series mostly up to 11.4 µM; activity change, negative = inhibition: at the top concentration.
Sequence of Cytochrome P450 2D6 (Homo sapiens) (P10635 whole entry, looked up): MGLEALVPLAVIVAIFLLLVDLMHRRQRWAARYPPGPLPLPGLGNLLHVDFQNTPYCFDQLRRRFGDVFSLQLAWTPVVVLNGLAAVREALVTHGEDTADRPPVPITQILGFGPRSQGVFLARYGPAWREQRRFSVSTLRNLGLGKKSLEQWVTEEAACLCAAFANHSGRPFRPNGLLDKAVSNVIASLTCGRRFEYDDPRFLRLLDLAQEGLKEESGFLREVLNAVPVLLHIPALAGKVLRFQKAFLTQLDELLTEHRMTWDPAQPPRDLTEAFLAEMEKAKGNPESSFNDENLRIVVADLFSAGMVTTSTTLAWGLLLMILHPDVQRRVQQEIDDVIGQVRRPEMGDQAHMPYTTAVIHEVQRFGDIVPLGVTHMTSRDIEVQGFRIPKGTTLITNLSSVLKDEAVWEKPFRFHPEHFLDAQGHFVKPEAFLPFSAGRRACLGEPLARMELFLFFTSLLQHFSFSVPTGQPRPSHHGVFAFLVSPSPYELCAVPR
Summary of the method: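 Human CYP2D6 (5 nM) with 30 uM Luciferin-ME EGE (at Km) in 100 mM KPO4, compound preincubated 10 min, then NADPH regeneration system for 60 min at room temperature. Luciferin read by luminescence; normalized to 1.43 uM quinidine.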

Row | SMILES | activity change, negative = inhibition | Potency
12 | O=C(N/N=C1/C[C@@H](O)[C@@H](O)[C@@H]2[C@@H]3C(=O)N(Cc4ccccc4)C(=O)[C@H]3CC[C@H]12)OCc1ccccc1 | 23.2% (inactive) | –
13 | CC(=O)OC[C@@H]1O[C@@H](O/N=C2/C[C@@H](O)[C@@H](O)[C@@H]3[C@@H]4C(=O)N(Cc5ccccc5)C(=O)[C@H]4CC[C@@H]23)[C@H](OC(C)=O)[C@H](OC(C)=O)[C@@H]1OC(C)=O | – | 3.98 µM (active)
14 | COC(=O)C/C=C\[C@@H](C)[C@@H](/C=N\OC[C@@H](O)COCc1ccco1)OC | 30.1% (inactive) | –
15 | O=C(NCCC[N+]1=CC=N[C@H]1c1ccccc1)N1CCCc2nc(-c3ccc(Br)cc3)ccc21 | – | 0.0794 µM (active)
16 | CC(C)c1ccc2c(c1)CC[C@@H]1[C@@](C)(CN)CCC[C@@]21C | – | 1 µM (active)
17 | CC(=O)OC[C@@H]1O[C@@H](O/N=C2/C[C@@H](O)[C@@H](O)[C@@H]3[C@@H]4C(=O)N(C5CCCCC5)C(=O)[C@H]4CC[C@H]23)[C@H](OC(C)=O)[C@H](OC(C)=O)[C@@H]1OC(C)=O | – | 3.98 µM (active)
18 | CC(=O)OC[C@@H]1O[C@@H](O/N=C2/C[C@@H](O)[C@@H](O)[C@@H]3[C@H]4C(=O)N(c5ccc(F)cc5F)C(=O)[C@@H]4CC[C@H]23)[C@H](OC(C)=O)[C@H](OC(C)=O)[C@@H]1OC(C)=O | – | 3.16 µM (active)
19 | CCOC(=O)N/N=C1/C[C@@H](O)[C@@H](O)[C@@H]2[C@@H]3C(=O)N(C4CCCCC4)C(=O)[C@H]3CC[C@@H]12 | 26.9% (inactive) | –
20 | CCOC(=O)CCN1C(=O)[C@H]2[C@H]3[C@H](O)[C@H](O)C/C(=N/O[C@@H]4O[C@@H](COC(C)=O)[C@@H](OC(C)=O)[C@@H](OC(C)=O)[C@H]4OC(C)=O)[C@@H]3CC[C@@H]2C1=O | – | 3.16 µM (active)
21 | CCOC(=O)N/N=C1/C[C@@H](O)[C@@H](O)[C@@H]2[C@@H]3C(=O)N(Cc4ccccc4)C(=O)[C@H]3CC[C@@H]12 | 21.6% (inactive) | –
22 | CO[C@@H]1COC(=O)C/C=C\[C@H](C)COC(=O)[C@H](C)NC(=O)C/C=C\[C@H]1C | 27.4% (inactive) | –
23 | CCOC(=O)CCN1C(=O)[C@H]2[C@H]3[C@H](O)[C@H](O)C/C(=N/O[C@@H]4O[C@@H](COC(C)=O)[C@@H](OC(C)=O)[C@@H](OC(C)=O)[C@H]4OC(C)=O)[C@H]3CC[C@@H]2C1=O | – | 3.16 µM (active)
24 | CO[C@@H]1COC(=O)CC=C[C@@H](C)[C@@H]2C=C[C@H](O)[C@@H](COC(=O)[C@H](C)NC(=O)CC=C[C@H]1C)O2 | 36.6% (inactive) | –
25 | CC(C)=CCC/C(C)=C/CO/N=C1/C[C@@H](O)[C@@H](O)[C@@H]2[C@@H]3C(=O)N(C(C)(C)C)C(=O)[C@H]3CC[C@H]12 | 32.2% (inactive) | –
26 | CC(=O)OC[C@H]1O[C@@H](ON=C(C)C)[C@H](OC(C)=O)[C@@H](OC(C)=O)[C@H]1OC(C)=O | – | 3.16 µM (active)
27 | CCN1C(=O)[C@H]2[C@@H]3[C@H](O)C=CC(=O)[C@H]3CC[C@H]2C1=O | 30% (inactive) | –
28 | CC(=O)OC[C@@H]1O[C@@H](O/N=C2/C[C@@H](O)[C@@H](O)[C@@H]3[C@@H]4C(=O)N(Cc5ccccc5)C(=O)[C@H]4CC[C@H]23)[C@H](OC(C)=O)[C@H](OC(C)=O)[C@@H]1OC(C)=O | – | 3.16 µM (active)
29 | CC(C)(C)N1C(=O)[C@H]2[C@@H]3[C@H](O)[C@H](O)CC(=O)[C@H]3CC[C@H]2C1=O | 26.7% (inactive) | –
30 | CC(C)=CCC/C(C)=C/CO/N=C1/C[C@@H](O)[C@@H](O)[C@@H]2[C@@H]3C(=O)N(C[C@@H]4CCCO4)C(=O)[C@H]3CC[C@@H]12 | 26.3% (inactive) | –
31 | CO/N=C(\C)CCN1CCCc2nc(C)c(C)cc21 | – | 3.98 µM (active)
32 | CC(=O)OC[C@@H]1O[C@H](C/C=N\O[C@@H]2O[C@H](COC(C)=O)[C@@H](OC(C)=O)[C@H](OC(C)=O)[C@H]2OC(C)=O)C=C[C@@H]1OC(C)=O | – | 3.98 µM (active)
33 | CC(C)=NOC[C@@H](O)COCc1ccco1 | 28.9% (inactive) | –
34 | COC(=O)C(/C=C/C(C)Cc1cc(Br)cc(OCc2ccccc2)c1OC)OCc1ccccc1 (stereo not given) | -12.8% (inactive) | –
35 | CCN1C(=O)[C@H]2[C@H]3[C@H](O)[C@H](O)C/C(=N/O[C@@H]4O[C@H](COC(C)=O)[C@@H](OC(C)=O)[C@H](OC(C)=O)[C@H]4OC(C)=O)[C@@H]3CC[C@@H]2C1=O | – | 3.98 µM (active)
36 | O=C1[C@@H]2[C@H]3[C@H](O)[C@H](O)C/C(=N/OCc4ccccc4)[C@@H]3CC[C@H]2C(=O)N1c1ccc(F)cc1F | 25.4% (inactive) | –
37 | C#CCCCO/N=C1/[C@H]2O[C@@H]2[C@@H](O)[C@H]2[C@H]1CCn1c(=O)n(C)c(=O)n12 | 25.2% (inactive) | –
38 | CO[C@@H]1COC(=O)CCC[C@@H](C)[C@H](OC)COC(=O)CCC[C@H]1C | 34.5% (inactive) | –
39 | CC(=O)OC[C@H]1O[C@@H](O/N=C\[C@@H](C)[C@H](OCc2ccccc2)C(C)C)[C@H](OC(C)=O)[C@@H](OC(C)=O)[C@H]1OC(C)=O | – | 3.98 µM (active)
40 | CCc1cc2c(nc1CC)CCN(CC/C(C)=N/O[C@@H]1O[C@H](COC(C)=O)[C@H](OC(C)=O)[C@H](OC(C)=O)[C@H]1OC(C)=O)C2 | – | 3.98 µM (active)
